Source: PubChem BioAssay AID1159580 (chemical genetic matrix, 2015)
Screen size: about 5,500 compounds; about 2,000 (36%) were called active. Another 18% or so got no clear call; they are omitted. No stated cut-off is given here; in the data, active means normalized growth mostly below about 0.91 (no sharp cut-off); inconclusive means no clear call, values can overlap the other calls; inactive means mostly above about 0.92. The list shows a part of the results.

Experiment: chemical genetic growth profiling, strain panel (AID 1159580);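 further: tested at 20 µM; growth read once vehicle control cultures reached saturation at 30 °C; 1 = growth at the plate median or of vehicle wells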
Details: growth OD

Measured: normalized growth

CN[C@@H]1[C@H](O)[C@H](NC)[C@H]2O[C@@]3(O)C(=O)C[C@@H](C)O[C@H]3O[C@@H]2[C@H]1O
inactive: S. cerevisiae deletion strains, locus YJR075W, strain HOC1, stronger effect = lower value 1.01 | S. cerevisiae deletion strains, locus YKL009W, strain mrt4, stronger effect = lower value 1.02 | S. cerevisiae deletion strains, locus YKL068W, stronger effect = lower value 1.01 | S. cerevisiae deletion strains, locus YKL085W, strain MDH1 (second series), stronger effect = lower value 1.01 | S. cerevisiae deletion strains, locus YKL085W, strain MDH1, stronger effect = lower value 1.01 | S. cerevisiae deletion strains, locus YKL160W, strain elf1, stronger effect = lower value 1.01 | S. cerevisiae deletion strains, locus YKL190W, strain CNB1, stronger effect = lower value 1 | S. cerevisiae deletion strains, locus YKR001C, strain vps1, stronger effect = lower value 1.02 | S. cerevisiae deletion strains, locus YKR026C, strain gcn3, stronger effect = lower value 1.01 | S. cerevisiae deletion strains, locus YKR091W, strain srl3, stronger effect = lower value 1 | S. cerevisiae deletion strains, locus YLL001W, strain dnm1, stronger effect = lower value 1.02 | S. cerevisiae deletion strains, locus YLL026W, stronger effect = lower value 1 | S. cerevisiae deletion strains, locus YLL041C, strain sdh2, stronger effect = lower value 0.999 | S. cerevisiae deletion strains, locus YLR027C, strain aat2, stronger effect = lower value 1.01 | S. cerevisiae deletion strains, locus YLR039C, strain RIC1, stronger effect = lower value 1.05 | S. cerevisiae deletion strains, locus YLR058C, strain SHM2, stronger effect = lower value 1.01 | S. cerevisiae deletion strains, locus YLR102C, strain apc9, stronger effect = lower value 1.02 | S. cerevisiae deletion strains, locus YLR113W, strain HOG1, stronger effect = lower value 0.967 | S. cerevisiae deletion strains, locus YLR221C, strain rsa3, stronger effect = lower value 0.981 | S. cerevisiae deletion strains, locus YLR258W, strain gsy2, stronger effect = lower value 0.999 | S. cerevisiae deletion strains, locus YLR262C, strain YPT6 (second series), stronger effect = lower value 1.05 | S. cerevisiae deletion strains, locus YLR262C, strain YPT6, stronger effect = lower value 1.06 | S. cerevisiae deletion strains, locus YLR268W, strain sec22, stronger effect = lower value 1.04 | S. cerevisiae deletion strains, locus YLR320W, strain mms22, stronger effect = lower value 0.974 | S. cerevisiae deletion strains, locus YLR330W, strain CHS5, stronger effect = lower value 1.01 | S. cerevisiae deletion strains, locus YLR342W, strain FKS1 (second series), stronger effect = lower value 1 | S. cerevisiae deletion strains, locus YLR342W, strain FKS1, stronger effect = lower value 1.02 | S. cerevisiae deletion strains, locus YLR357W, strain rsc2, stronger effect = lower value 1 | S. cerevisiae deletion strains, locus YLR370C, strain arc18, stronger effect = lower value 0.995 | S. cerevisiae deletion strains, locus YLR371W, strain rom2, stronger effect = lower value 1.02 | S. cerevisiae deletion strains, locus YLR384C, strain iki3, stronger effect = lower value 1.01 | S. cerevisiae deletion strains, locus YLR418C, strain cdc73, stronger effect = lower value 1.03 | S. cerevisiae deletion strains, locus YML016C, strain PPZ1, stronger effect = lower value 1.01 | S. cerevisiae deletion strains, locus YML032C, strain rad52, stronger effect = lower value 1.04 | S. cerevisiae deletion strains, locus YML120C, strain ndi1, stronger effect = lower value 1 | S. cerevisiae deletion strains, locus YML124C, strain tub3, stronger effect = lower value 1.02 | S. cerevisiae deletion strains, locus YMR058W, strain fet3, stronger effect = lower value 1.01 | S. cerevisiae deletion strains, locus YMR078C, strain ctf18, stronger effect = lower value 1.02 | S. cerevisiae deletion strains, locus YMR125W, strain sto1, stronger effect = lower value 0.99 | S. cerevisiae deletion strains, locus YMR129W, stronger effect = lower value 0.999 | S. cerevisiae deletion strains, locus YMR205C, strain PFK2, stronger effect = lower value 1 | S. cerevisiae deletion strains, locus YMR223W, strain ubp8, stronger effect = lower value 1.01 | S. cerevisiae deletion strains, locus YMR231W, strain pep5, stronger effect = lower value 1 | S. cerevisiae deletion strains, locus YMR263W, strain SAP30, stronger effect = lower value 1.01 | S. cerevisiae deletion strains, locus YMR307W, strain GAS1, stronger effect = lower value 1.03 | S. cerevisiae deletion strains, locus YNL067W, strain RPL9B, stronger effect = lower value 1.02 | S. cerevisiae deletion strains, locus YNL071W, strain lat1, stronger effect = lower value 0.996 | S. cerevisiae deletion strains, locus YNL128W, strain TEP1, stronger effect = lower value 1.02 | S. cerevisiae deletion strains, locus YNL153C, strain GIM3, stronger effect = lower value 1 | S. cerevisiae deletion strains, locus YNL183C, strain NPR1, stronger effect = lower value 0.94 | S. cerevisiae deletion strains, locus YNL209W, strain ssb2, stronger effect = lower value 0.999 | S. cerevisiae deletion strains, locus YNL233W, strain BNI4, stronger effect = lower value 1.02 | S. cerevisiae deletion strains, locus YNL248C, strain rpa49, stronger effect = lower value 0.954 | S. cerevisiae deletion strains, locus YNL250W, strain rad50, stronger effect = lower value 1.02 | S. cerevisiae deletion strains, locus YNL271C, strain bni1, stronger effect = lower value 1.01 | S. cerevisiae deletion strains, locus YNL298W, strain CLA4, stronger effect = lower value 1.03 | S. cerevisiae deletion strains, locus YNL307C, strain MCK1, stronger effect = lower value 1.03 | S. cerevisiae deletion strains, locus YNL322C, strain KRE1 (second series), stronger effect = lower value 1 | S. cerevisiae deletion strains, locus YNL322C, strain KRE1, stronger effect = lower value 1.01 | S. cerevisiae deletion strains, locus YNR049C, strain mso1, stronger effect = lower value 1.01 | S. cerevisiae deletion strains, locus YNR052C, strain pop2, stronger effect = lower value 1.02 | S. cerevisiae deletion strains, locus YOL006C, strain TOP1, stronger effect = lower value 1.08 | S. cerevisiae deletion strains, locus YOL012C, strain htz1 0.978 | S. cerevisiae deletion strains, locus YOL147C, strain pex11, stronger effect = lower value 1.02 | S. cerevisiae deletion strains, locus YOR001W, strain rrp6, stronger effect = lower value 1.02 | S. cerevisiae deletion strains, locus YOR061W, strain CKA2, stronger effect = lower value 1.02 | S. cerevisiae deletion strains, locus YOR069W, strain VPS5, stronger effect = lower value 1.01 | S. cerevisiae deletion strains, locus YOR070C, strain gyp1, stronger effect = lower value 1 | S. cerevisiae deletion strains, locus YOR080W, strain dia2, stronger effect = lower value 1.01 | S. cerevisiae deletion strains, locus YOR083W, strain WHI5, stronger effect = lower value 0.982 | S. cerevisiae deletion strains, locus YOR106W, strain vam3, stronger effect = lower value 1.02 | S. cerevisiae deletion strains, locus YOR136W, strain idh2, stronger effect = lower value 1.02 | S. cerevisiae deletion strains, locus YOR144C, strain elg1, stronger effect = lower value 1.02 | S. cerevisiae deletion strains, locus YOR184W, strain ser1, stronger effect = lower value 1.03 | S. cerevisiae deletion strains, locus YOR231W, strain MKK1, stronger effect = lower value 0.953 | S. cerevisiae deletion strains, locus YOR265W, strain rbl2, stronger effect = lower value 1.01 | S. cerevisiae deletion strains, locus YOR270C, strain vph1, stronger effect = lower value 1.01 | S. cerevisiae deletion strains, locus YOR290C, strain snf2, stronger effect = lower value 0.978 | S. cerevisiae deletion strains, locus YOR316C, strain cot1, stronger effect = lower value 1.01 | S. cerevisiae deletion strains, locus YPL051W, strain arl3, stronger effect = lower value 1.01 | S. cerevisiae deletion strains, locus YPL055C, strain LGE1, stronger effect = lower value 1.02 | S. cerevisiae deletion strains, locus YPL078C, strain atp4, stronger effect = lower value 1.02 | S. cerevisiae deletion strains, locus YPL106C, strain sse1, stronger effect = lower value 0.991 | S. cerevisiae deletion strains, locus YPL240C, strain hsp82, stronger effect = lower value 0.995 | S. cerevisiae deletion strains, locus YPL241C, strain CIN2, stronger effect = lower value 1.01 | S. cerevisiae deletion strains, locus YPL256C, strain CLN2, stronger effect = lower value 0.962 | S. cerevisiae deletion strains, locus YPR119W, strain clb2, stronger effect = lower value 1.02 | S. cerevisiae deletion strains, locus YPR141C, strain kar3, stronger effect = lower value 1.02 | S. cerevisiae deletion strains, locus YPR163C, strain tif3, stronger effect = lower value 1.02 | S. cerevisiae deletion strains, locus YPR167C, strain met16, stronger effect = lower value 1.03 | S. cerevisiae deletion strains, strain wtn01, stronger effect = lower value 1.03 | S. cerevisiae strains, strain wild type, stronger effect = lower value 1.01
